Test results from the supplement of paper PMC12645437, “Orthogonal IMiD-Degron Pairs Induce Selective Protein Degradation in Cells” (ACS Chemical Biology, 2025).
In all, about 8,300 sequences were measured (“log2 fold change of degron read counts, EGFP-low vs EGFP+ sorted cells (limma voom), compound-induced degradation”: median about -1.1, highest 2% from about 3.2 on). The list comes from a sample in which the highest values are over-represented; it also holds similar and randomly drawn sequences.

T1: CRBN, Q96SW2
T1 chain: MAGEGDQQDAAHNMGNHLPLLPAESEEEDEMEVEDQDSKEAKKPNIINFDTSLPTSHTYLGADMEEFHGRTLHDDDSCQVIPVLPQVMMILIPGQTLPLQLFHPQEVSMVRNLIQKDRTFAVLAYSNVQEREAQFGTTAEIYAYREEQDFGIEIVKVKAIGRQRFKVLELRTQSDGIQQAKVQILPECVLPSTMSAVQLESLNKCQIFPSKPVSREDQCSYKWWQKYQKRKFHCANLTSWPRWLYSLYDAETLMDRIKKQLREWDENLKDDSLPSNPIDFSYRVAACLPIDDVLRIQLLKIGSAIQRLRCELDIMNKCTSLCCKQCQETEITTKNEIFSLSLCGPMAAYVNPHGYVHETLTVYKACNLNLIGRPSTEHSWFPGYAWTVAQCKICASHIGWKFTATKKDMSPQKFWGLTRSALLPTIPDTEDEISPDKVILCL

B1: 46F_47W_49N_50I_52G_53A_54F_55F_67L_, Q9UKT9 (peptide)
chain: FWCNICGAFFTQKGNLLRHIKL
B2: 46F_47K_49N_50V_52G_53A_54S_55F_67L_, Q9UKT9 (peptide)
chain: FKCNVCGASFTQKGNLLRHIKL
B3: 46F_47F_49N_50Q_52G_53R_54K_55F_67L_, Q9UKT9 (peptide)
chain: FFCNQCGRKFTQKGNLLRHIKL
B4: 46F_47R_49P_50V_52G_53A_54F_55F_67L_, Q9UKT9 (peptide)
chain: FRCPVCGAFFTQKGNLLRHIKL
B5: 46L_47K_49N_50Q_52G_53F_54C_55C_67L_, Q9UKT9 (peptide)
chain: LKCNQCGFCCTQKGNLLRHIKL
B6: 46L_47F_49E_50I_52G_53F_54D_55C_67L_, Q9UKT9 (peptide)
chain: LFCEICGFDCTQKGNLLRHIKL
B7: 46F_47I_49N_50Q_52G_53A_54C_55F_67L_, Q9UKT9 (peptide)
chain: FICNQCGACFTQKGNLLRHIKL
B8: 46F_47K_49P_50I_52G_53H_54A_55F_67L_, Q9UKT9 (peptide)
chain: FKCPICGHAFTQKGNLLRHIKL
B9: 46F_47H_49P_50I_52G_53H_54W_55F_67L_, Q9UKT9 (peptide)
chain: FHCPICGHWFTQKGNLLRHIKL
B10: 46F_47E_49E_50I_52G_53A_54G_55F_67L_, Q9UKT9 (peptide)
chain: FECEICGAGFTQKGNLLRHIKL
B11: 46F_47Q_49E_50I_52G_53A_54G_55F_67L_, Q9UKT9 (peptide)
chain: FQCEICGAGFTQKGNLLRHIKL
B12: 46F_47W_49E_50I_52G_53A_54G_55F_67L_, Q9UKT9 (peptide)
chain: FWCEICGAGFTQKGNLLRHIKL
B13: 46F_47Y_49E_50I_52G_53A_54G_55F_67L_, Q9UKT9 (peptide)
chain: FYCEICGAGFTQKGNLLRHIKL
B14: 46F_47G_49E_50I_52G_53A_54G_55F_67L_, Q9UKT9 (peptide)
chain: FGCEICGAGFTQKGNLLRHIKL
B15: 46F_47L_49E_50I_52G_53A_54G_55F_67L_, Q9UKT9 (peptide)
chain: FLCEICGAGFTQKGNLLRHIKL
B16: 46F_47G_49N_50I_52G_53A_54L_55F_67L_, Q9UKT9 (peptide)
chain: FGCNICGALFTQKGNLLRHIKL
B17: 46F_47T_49E_50I_52G_53R_54V_55F_67L_, Q9UKT9 (peptide)
chain: FTCEICGRVFTQKGNLLRHIKL
B18: 46F_47R_49P_50I_52G_53R_54L_55F_67L_, Q9UKT9 (peptide)
chain: FRCPICGRLFTQKGNLLRHIKL
B19: 46F_47D_49P_50I_52G_53R_54M_55F_67L_, Q9UKT9 (peptide)
chain: FDCPICGRMFTQKGNLLRHIKL
B20: 46F_47R_49N_50Q_52G_53H_54R_55F_67L_, Q9UKT9 (peptide)
chain: FRCNQCGHRFTQKGNLLRHIKL
B21: 46F_47H_49E_50V_52G_53A_54C_55F_67L_, Q9UKT9 (peptide)
chain: FHCEVCGACFTQKGNLLRHIKL
B22: 46F_47A_49E_50V_52G_53A_54C_55F_67L_, Q9UKT9 (peptide)
chain: FACEVCGACFTQKGNLLRHIKL
B23: 46F_47K_49E_50V_52G_53A_54C_55F_67L_, Q9UKT9 (peptide)
chain: FKCEVCGACFTQKGNLLRHIKL
B24: 46F_47W_49E_50V_52G_53A_54C_55F_67L_, Q9UKT9 (peptide)
chain: FWCEVCGACFTQKGNLLRHIKL
B25: 46F_47D_49E_50V_52G_53A_54C_55F_67L_, Q9UKT9 (peptide)
chain: FDCEVCGACFTQKGNLLRHIKL
B26: 46F_47G_49E_50V_52G_53A_54C_55F_67L_, Q9UKT9 (peptide)
chain: FGCEVCGACFTQKGNLLRHIKL
B27: 46F_47F_49E_50V_52G_53A_54C_55F_67L_, Q9UKT9 (peptide)
chain: FFCEVCGACFTQKGNLLRHIKL
B28: 46F_47E_49E_50V_52G_53A_54C_55F_67L_, Q9UKT9 (peptide)
chain: FECEVCGACFTQKGNLLRHIKL
B29: 46F_47N_49E_50V_52G_53A_54C_55F_67L_, Q9UKT9 (peptide)
chain: FNCEVCGACFTQKGNLLRHIKL
B30: 46F_47C_49E_50V_52G_53A_54C_55F_67L_, Q9UKT9 (peptide)
chain: FCCEVCGACFTQKGNLLRHIKL

Molecular target: T1, CRBN, Q96SW2
Experiment: log2 fold change of degron read counts, EGFP-low vs EGFP+ sorted cells (limma voom), compound-induced degradation; higher = more compound-induced degradation of the degron-EGFP fusion; degrons are variants of IKZF1/3 zinc finger 2; compound dose not given here
Conditions: Jurkat, 18 h
[1] = compound: compound 19 (5-tert-butyl-thalidomide)
[2] = compound: compound 22 (5-morpholino-thalidomide)
[3] = compound: compound 33 (diphenyl IMiD analogue)
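Further: pooled lentiviral library of zinc finger degron-EGFP fusions in mCherry-positive Jurkat cells, FACS-sorted after compound exposure, with degron abundance counted by next-generation sequencing.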

Sequence	log2 fold change of degron read counts [1]	log2 fold change of degron read counts [2]	log2 fold change of degron read counts [3]	log2 fold change of degron read counts (compound: thalidomide)
B1	1.6	2.32	0.971	-0.294
B2	-1.29	-2.06	-3.02	-1.88
B3	-2.1	-2.17	-2	-2.57
B4	-0.609	-0.0858	1.19	1.19
B5	-2.31	-2.82	-2.5	-1.52
B6	-1.8	-2.4	-2.23	-1.77
B7	-2.25	-1.71	-0.536	-1.25
B8	-2.73	-2.8	-3.02	-2
B9	-1.67	-2.48	-1.12	-1.62
B10	1.97	-1.47	0.9	1.53
B11	2.81	1.87	1.48	3.09
B12	3.64	2.88	1.29	-0.285
B13	3.64	3.17	2.39	0.707
B14	2.12	0.308	1.02	-0.108
B15	2.55	-0.336	1.28	0.798
B16	-0.269	0.462	1.6	-0.293
B17	-2.27	-1.55	-0.702	-0.137
B18	-1.83	-0.827	0.758	0.687
B19	-0.392	-0.463	1.09	1.7
B20	-2.19	-2.67	-2.63	-2.17
B21	2.22	2.25	1.49	0.274
B22	3.76	2.16	1.45	0.401
B23	-0.0189	-2.37	-2.27	-0.751
B24	3.64	3.77	2.8	1.25
B25	0.736	-1.47	0.552	-0.0895
B26	3.58	2.6	1.86	0.497
B27	3.55	3.51	2.56	1.24
B28	0.0523	-1.58	1.91	2.18
B29	2.1	0.177	0.1	-0.55
B30	2.54	2.27	2.88	2.26
